Screens (PubChem)
MCF10A rerep = DNA re-replication induction in MCF 10a cells; Potency, µM (highest dose often 46.1 µM), for the others: at the highest dose activity, positive = re-replication, hits mostly activators; MCF 10A DNA re-replication, Hoechst nuclear intensity, 48 h; actives 2.9% (n = 350,000); note: % of control where 0% means no effect; nearly all actives have a fitted effect of over 50% in size
KB-V1 cytotox = kills drug-selected multidrug resistant KB-V1 cells; Potency, µM (doses to about 46.1 µM), hits mostly cytotoxic; KB-V1 MDR cells viability, CellTiter-Glo, 72 h; AID 1347076; actives 3.4% (n = 400,000); note: % is set by controls: 0 for no effect and ±100 for the full control effect; nearly all actives have a fitted effect of over 60% in size
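Readout: CellTiter-Glo luminescence, 10 min after addition. Cells: KB-V1 MDR subline, 72 h at 37 degrees C with compound. Analysis: corrected, normalized data fitted to concentration-effect curves.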
HT1080-NT tox = kills 2HG-producing HT-1080-NT fibrosarcoma cells | HT-1080-NT fibrosarcoma viability, CellTiter-Glo ATP luminescence, 48 h | Potency, µM (highest dose often 46.1 µM), for inactives: top-dose activity, negative = less viability, usual class: cytotoxic | actives 1.6% (n = 360,000) | AID 686970;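 note: NT is the 2HG producing partner of a matched IDH1 knockdown line; 0% = DMSO-treated cells and -100% = media-only wells without cells; nearly all actives have a fitted effect of over 55% in size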
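Toxicity toward the 2HG-producing NT line was scored as %Activity, normalised to DMSO and no-cell wells, from CellTiter-Glo luminescence after 48 hours' treatment.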
KB-3-1 tox = kills parental KB-3-1 adenocarcinoma cells | KB-3-1 viability, CellTiter-Glo ATP luminescence, 72 h | Potency, µM (series often up to 46.1 µM), most hits filed as cytotoxic | actives 1.4% (n = 400,000) | AID 1347075; note: % is set by controls: 0 for no effect and ±100 for the full control effect; nearly all actives have a fitted effect of over 60% in size
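Viability of parental KB-3-1 cells, measured by CellTiter-Glo luminescence, followed a 72 h incubation at 37 °C with pinned compounds in phenol-red-free DMEM containing 10% FBS.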
HT1080 IDH1KD tx = toxicity to HT-1080 IDH1 knockdown cells (counter line) | HT-1080 IDH1 knockdown viability, ATP luminescence, 48 h | Potency, µM (titrated, usually from 46.1 µM), without a hit: at the highest dose activity, negative = toxicity, hits mostly cytotoxic | actives 2% (n = 360,000) | AID 686971;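 note: 0% = DMSO wells and -100% = cell-free medium wells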
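% activity derives from luminescence (CellTiter-Glo), normalised to DMSO and no-cell wells. HT-1080-IDH1KD cells, 750/well, had 48 h compound exposure at 37 °C.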
SW480 rereplic = DNA re-replication induction in SW480 cells; AID 624297; SW480 DNA re-replication, Hoechst DNA content imaging, 48 h; actives 1.8% (n = 340,000); Potency, µM (doses to about 46.1 µM), without a hit: at the top dose re-replication activation, actives largely listed as activators; note: % of control where 0% means no effect; nearly all actives have a fitted effect of over 55% in size
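Readout is total intensity of Hoechst-stained nuclei, excited at 405 nm and collected at 500-530 nm. Compound treatment lasted 48 hr at 37 C in 5% CO2 before staining.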
An asterisk follows results filed as active; i = inactive; u = inconclusive; x = no result given. An excerpt weighted towards active compounds, which were near 7.9% of everything screened. Calls come from the whole dose curve; as a rule, active = well fitted curve in the direction sought with a large enough effect; inconclusive = small, poorly fitted or top-dose-only effect, or another doubt; inactive = no such curve, though single readings can be large; an effect the other way counts as inactive or inconclusive. Potency is the fitted concentration of half-maximal effect.

SMILES | MCF10A rerep | KB-V1 cytotox | HT1080-NT tox | KB-3-1 tox | HT1080 IDH1KD tx | SW480 rereplic
Clc1ccc(C2=Nn3c(nnc3-c3n[nH]c4c3CCC4)SC2)cc1Cl | u | 4.61µM* | -29.4% | u | u | u
Cc1ccc(-c2cc(C(F)F)nc(N3CCOCC3)n2)cc1 | u | i | -2.9% | i | -11.4% | 10.5%
CCn1c2ccccc2c2nc3cc(C(=O)O)ccc3nc21 | u | u | u | i | u | -19.7%
O=C(C[n+]1ccnc2ccccc21)c1ccc(Br)cc1 | x | i | x | i | x | x
COc1cccc(/C=N/NC(=O)c2nc(-c3ccccc3)cc(-c3ccccc3)n2)c1O | 6.9% | u | u | u | u | 8.2µM*
CCOc1ccc(S(=O)(=O)N2CCc3cc(OC)c(OC)cc3C2)cc1 | -46.0% | 2.31µM* | 7.1% | i | 16.7% | -689.3%
CC(=O)Nc1ccc(-c2ccnc3c2CC(C(=O)NCc2cccc(Cl)c2)O3)cc1 (stereo not given) | x | u | u | 3.26µM* | 1.64µM* | x
COc1ccc(Nc2nc(N)nc(CSc3nc4cc(OC)ccc4s3)n2)cc1 | x | i | x | i | x | x
COc1cnc(-c2ccccn2)nc1Oc1ccc(Cl)cc1 | u | u | -5.0% | i | -12.3% | 10.3µM*
Cc1cccc(C)c1C(O)c1ncc(-c2ccccc2F)[nH]1 (stereo not given) | x | i | -9.7% | i | 4.9% | x
COc1cc(NS(C)(=O)=O)ccc1Nc1c2ccccc2nc2ccccc12 | u | 18.4µM* | 11.6µM* | u | 16.4µM* | 0.15µM*
Cc1ccn2c(NC(=O)C(C)(C)Oc3ccc(Cl)cc3)c(-c3cccs3)nc2c1 | u | i | u | 25.9µM* | u | 0.4%
O=c1oc2ccccc2cc1-c1csc(Nc2nc3ccc(F)cc3s2)n1 | 1.8% | x | x | x | x | -1.1%
CSc1ccc(NC(=O)C2(C)CCN2C(=O)Cc2ccc(C(C)(C)C)cc2)cc1 (stereo not given) | x | 16.4µM* | u | u | u | x
CC(C)(C)c1cc(CCC(=O)NNC(=O)c2ccco2)cc(C(C)(C)C)c1O | u | i | 0.4% | i | 3.6% | -2.4%
O=C(CCc1ccccc1)NC(=S)Nc1cccc(Br)c1 | 16.4µM* | i | 10.3% | i | 2.8% | 0.5%
Cc1[nH]c2ccccc2c1/C=N/NC(=O)c1ccccc1 | 2.9% | i | 2.8% | i | -2.0% | 1.0%
COc1ccc(S(=O)(=O)N2CCCN(CC(=O)Nc3ccc(OC)cc3OC)CC2)cc1 | x | i | x | i | x | x
Cc1c2c(nc3nc4ccccc4n13)CC(C)(C)CC2=O | 3.0% | 14.6µM* | 6.8% | i | 1.5% | -12.0%
Cc1c(/C=N/NC(=O)c2ccc(O)cc2)c2ccccn2c1C(=O)c1ccc(F)cc1 | 29.0% | 18.4µM* | u | u | u | -10.3%
COc1ccc(-c2ccc(SC)nn2)cc1 | -3.0% | 9.2µM* | 20.6µM* | 8.2µM* | 23.1µM* | -1.9%
CSc1ccc(NC(=O)N2CC=C(n3c(=O)[nH]c4ccccc43)CC2)cc1 | u | 16.4µM* | -20.1% | 16.4µM* | u | u
Cc1cc(SCC(=O)c2cccs2)n2nc(C)c(-c3ccccc3)c2n1 | u | 20.6µM* | -7.3% | i | u | u
Cc1cccc(NC(=O)c2ccc([N+](=O)[O-])o2)n1 | u | u | u | i | u | 3.66µM*
CCCCOC(=O)NC1CCS(=O)(=O)C1 (stereo not given) | -1.0% | i | 13.4% | i | 24.0% | -6.6%
COc1ccc(C=NNC(=O)c2ccccc2OCc2ccc(F)cc2)c(OC)c1 | 2.1% | i | -2.0% | i | 4.5% | -0.9%
